# From PubChem BioAssay (NCI)
# The panel holds about 83,000 compounds, 20% with a hit somewhere; the sample as a whole holds those more often.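 Values shown are percent growth following 48 h exposure of cells in 96-well plates to a single concentration of compound; below 10 was considered active.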 Values without a mark were called inactive. Active and inactive are the calls of the source.
# How the values were obtained:
# Assay in all cases: NCI-60 one-dose screen, 48 h (100 = growth as untreated, 0 = no growth, -100 = all killed)
# Settings in all cases: 10 µM unless noted
# SR leukemia = test system: SR leukemia
# RPMI-8226 leukemia = test system: RPMI-8226 leukemia
# OVCAR-8 ovarian = test system: OVCAR-8 ovarian
# OVCAR-5 ovarian = test system: OVCAR-5 ovarian
# OVCAR-4 ovarian = test system: OVCAR-4 ovarian
# SK-OV-3 ovarian = test system: SK-OV-3 ovarian
# IGROV1 ovarian = test system: IGROV1 ovarian
# OVCAR-3 ovarian = test system: OVCAR-3 ovarian
# HS 578T breast = test system: HS 578T breast
# NCI/ADR-RES ovarian = test system: NCI/ADR-RES ovarian
Structure (SMILES),growth (SR leukemia),growth (RPMI-8226 leukemia),growth (OVCAR-8 ovarian),growth (OVCAR-5 ovarian),growth (OVCAR-4 ovarian),growth (SK-OV-3 ovarian),growth (IGROV1 ovarian),growth (OVCAR-3 ovarian),growth (HS 578T breast),growth (NCI/ADR-RES ovarian)
N#CC1=C(c2cccs2)Nc2c(c(-c3ccccc3)nn2-c2ccccc2)C12C(=O)Nc1ccc(Br)cc12 (stereo not drawn),-1.14% (active),2.85% (active),-14.6% (active),-60.4% (active),0.653% (active),-0.147% (active),-7.57% (active),-25.7% (active),-7.18% (active),10.5%
O=C(Cc1c(-c2cccc([N+](=O)[O-])c2)n(-c2ncnc3c2c(-c2ccccc2)c(-c2ccccc2)n3Cc2ccccc2)[nH]c1=O)c1ccc(Cl)c(Cl)c1,59.8%,12.6%,34.3%,66.8%,31.6%,72.2%,33.8%,46.5%,20.2%,51.6%
N#Cc1ccc(C(=O)CSc2nc3c(c(Nc4ccc(S(N)(=O)=O)cc4)n2)CCC3)cc1,58.9%,79.2%,3.1% (active),70.8%,43.9%,67.2%,15.8%,97.1%,26.1%,53%
CCCCCCCCc1ccc(C(=O)Nc2cccc(O)c2)cc1,29.8%,35%,83%,100%,78.8%,109%,85.6%,91.2%,81.4%,59%
CCCCCCCCCc1ccc(C(=O)Nc2cc(C)ccc2C(=O)OC)cc1,90.1%,81.6%,110%,111%,94.5%,107%,118%,124%,106%,109%
CC1CCc2c(sc3nc(SCC(=O)c4cccc([N+](=O)[O-])c4)n(-c4ccccc4)c(=O)c23)C1 (stereo not drawn),49%,84.1%,38.6%,94.2%,98%,98.8%,74.8%,111%,94.7%,65%
O=C1/C(=C/c2cccc3c2OCO3)Cc2c(F)cc(Br)cc21,104%,106%,113%,109%,105%,113%,110%,98.6%,115%,108%
CC[C@]12C=CCN3CC[C@]4(C(=C(C(=O)OC)C1)Nc1cc(OC)c([C@@H]5[C@H]6O[C@H]6[C@@]6(CC)CC(C(=O)OC)=C7Nc8cc(O)ccc8[C@@]78CCN5[C@@H]68)cc14)[C@@H]32,-30.7% (active),-5.84% (active),27.6%,-66.7% (active),14.6%,40.2%,1.62% (active),-9.2% (active),23.7%,6.92% (active)
COc1cc(/C=N/NC(=O)c2ccc(OCc3nc4ccc(Cl)cc4[nH]3)cc2)cc(OC)c1OC,33%,2.76% (active),34.5%,76.3%,67.1%,97.7%,43.1%,55.7%,58.3%,80.6%
Cc1nc(N)ncc1-c1ccc2ncnc(N3CCc4cc(F)c(Cl)cc43)c2c1,45.1%,59.5%,65.4%,49.7%,59.6%,56.5%,-10.1% (active),52%,20.1%,62.7%
C#CCN(C)CCCOc1ccc(N(C)C(=O)c2cc(C(C)C)c(O)cc2O)cc1Cl,-13.5% (active),8.9% (active),9.81% (active),29.4%,36.1%,16.2%,11.4%,30.7%,26.3%,-5.62% (active)
COc1ccc(N=Nc2c(N)nn3c(-c4ccc(OC)c(OC)c4)ccnc23)cc1,77.7%,65.6%,78.8%,87.1%,95.5%,56.4%,95.4%,109%,98.4%,79.2%
COc1ccc(-c2nc3ccccc3n2CC(=O)N=Nc2c(O)[nH]c3ccc(Br)cc23)cc1,7.92% (active),79.1%,71.1%,113%,91.3%,96.8%,60.3%,48.7%,68.7%,78.9%
COc1cc(C2CC(c3ccc(F)cc3)=Nc3c(N)nc(N)nc3N2)ccc1Oc1nc(Nc2ccc(F)cc2)nc(N(C)C)n1 (stereo not drawn),-21.5% (active),15.7%,63%,100%,23.5%,86.8%,51.7%,71.6%,56%,48.5%
N#Cc1ccc(C(=O)NNC(=O)CSc2nc3sc4c(c3c(=O)n2-c2ccc(Cl)cc2)CCCC4)cc1,47.6%,54.6%,34.4%,31.9%,73.8%,72.7%,30.7%,91.8%,59.4%,67.3%
O=C1Nc2ccccc2/C1=C\c1ccc(OCC(=O)c2ccc(Br)cc2)cc1,36.3%,49.2%,69.6%,93.2%,58.2%,101%,78.3%,77.5%,84.5%,47.8%
CC[C@]12C=CCN3CC[C@@]4(c5ccc(OC)cc5N(C)[C@H]4[C@@](O)(C(=O)OC)[C@@H]1OC(=O)CCCC[P+](c1ccc(F)cc1)(c1ccc(F)cc1)c1ccc(F)cc1)[C@@H]32,28.8%,4.14% (active),20%,49.7%,33.1%,41.4%,-42.8% (active),12.6%,-2.23% (active),105%
CCCCC[C@@H]1C/C=C(\C)[C@@H](O)C(C)(C)C(=O)[C@@H](C)/C=C(\C)[C@@H]2C[C@H](O)C[C@](O)(CC(=O)O1)O2,17.1%,8.23% (active),42.3%,78%,27.7%,78.6%,58.5%,35.6%,47.7%,19.7%
COc1ccc(N=Nc2c(N)nn3c(N)c(C#N)c(-c4ccc(F)cc4)nc23)cc1,78.4%,50.3%,29.6%,95.9%,50.9%,43.1%,76.9%,103%,20.6%,25.1%
C#CCN(C)CCCOc1ccc(N(CC)C(=O)c2cc(C(C)C)c(O)cc2O)cc1Cl,-34.3% (active),-33.5% (active),2.93% (active),19.7%,26.1%,7.75% (active),0.38% (active),20.6%,9.36% (active),-33.1% (active)
C/C(=N/O)c1ccc(NC(=O)CSc2nnc(-c3ccc4nc(-c5ccc(Cl)cc5)[nH]c4c3)o2)cc1,24%,54.4%,1.29% (active),118%,101%,117%,102%,84.7%,12.7%,101%
COc1ccc(C2=NN(C(=O)[C@H]3[C@@H](c4ccco4)c4sc(=O)[nH]c4S[C@@H]3C)C(c3ccc4ccccc4c3)C2)cc1 (stereo partly drawn),24.8%,8.59% (active),28%,42.9%,49.2%,84.6%,45.6%,31%,–,26.7%
CS(=O)(=O)Nc1cncc(-c2ccc3ncnc(NCc4ccccc4)c3c2)c1,6.25% (active),52%,49.2%,42.6%,44.8%,67.6%,4.57% (active),33.6%,–,89%
